PubChem BioAssay

Assay: MM1S cell viability effects, profiling panel, calcein-AM fluorescence, 48 h, basal (AID 1165);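 note: viability of MM1S multiple myeloma cells under basal unstimulated conditions; test concentration not given here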
Details: higher = more signal

| SMILES | z-score |
| --- | --- |
| [N-]=[N+]=Nc1ccccc1[C@H]1OC(c2ccc(OCCCO)cc2)=N[C@@]1(Cc1ccccc1)C(=O)N1CCOCC1 | -2.4 |
| CN1C(=O)C2C=CC(C(O)c3ccccc3)N(N3CCCCC3)C2C1=O (stereo not given) | -0.4 |
| C=CCC(OC(C)=O)[C@@H]1[C@@H](N(Cc2ccc(-c3ccccc3)cc2)C(=O)Cc2ccc(F)cc2)c2cc(OCCCO)ccc2N1C(=O)c1ccc2ccccc2c1 (stereo not given in full) | -0.895 |
| COc1cc(CO)cc(I)c1O[C@H]1C=C(C(=O)NCCO)C[C@@H](N(C(=O)c2cc3ccccc3oc2=O)C2CCCCCC2)[C@@H]1O | 0.443 |
| CCCNC(=O)[C@@]1(Sc2ccc(C)cc2)CC(=O)N(Cc2ccccc2C(F)(F)F)[C@@H]1c1ccc(CO)cc1I | -2.3 |
| NC(=O)[C@@H]1[C@H]2C(=O)O[C@H](c3ccccc3)[C@H](c3ccccc3)N2[C@H](c2ccc(OCCO)cc2)[C@@]12C(=O)Nc1ccc(C#CC3=CCCCC3)cc12 | -3.28 |
| COCCCNC(=O)[C@@]1(Cc2ccccc2)N=C(c2ccc(OCCCO)cc2)O[C@H]1c1ccccc1CN=[N+]=[N-] | -0.0943 |
| Cc1ccc(C2C3C(=O)CC4C(=O)N(c5ccccc5)C(=O)C4C3CN2S(=O)(=O)c2ccc(C)cc2)cc1 (stereo not given) | 0.948 |
| O=C(NC1CC1)[C@@H]1c2ccccc2C(=O)N(Cc2cc(F)cc(C(F)(F)F)c2)[C@H]1c1ccc(CO)cc1 | -1.65 |
| COc1cc2c(cc1O)C(c1cccs1)N(Cc1cccc(OC(F)(F)F)c1)CC2 (stereo not given) | -3.14 |
| CCOC(=O)C1=CC[C@@H](c2ccccc2)N(S(=O)(=O)c2ccc(C)cc2)[C@H]1c1ccc(CC)cc1 | 0.677 |
| CN1CCC(CCCO)=CC1c1cccs1 (stereo not given) | 0.277 |
| CCCCCN1CC=CC23O[C@@H]4C=CCOC(=O)[C@@H]4[C@H]2C(=O)N(C(C)CO)[C@@H]3C1=O (stereo not given in full) | -0.425 |
| Cc1ccc(S[C@]2(C(=O)NCC(C)C)CC(=O)N(Cc3cc(C(F)(F)F)cc(C(F)(F)F)c3)[C@@H]2c2ccc(CO)cc2)cc1 | -0.741 |
| CC1CC/C=C\[C@H]2OC34C=CCN(Cn5nnc6ccccc65)C(=O)[C@H]3N(CCCCCO)C(=O)[C@@H]4C2C(=O)O1 (stereo not given in full) | 1.4 |
| COc1ccc([Si](C)(C)[C@@H]2[C@@H](CCO)O[C@]3(C(=O)N(Cc4cccc(N5CCOC5=O)c4)c4ccccc43)[C@H]2C)cc1 | -2.11 |
| CCCCN1CC=CC23O[C@@H]4C=CCCOC(=O)C4[C@H]2C(=O)N(CCCCCO)[C@@H]3C1=O (stereo not given in full) | 1.83 |
| COc1ccc(CCNC(=O)[C@@]2(C)c3ccccc3C(=O)N(c3ccc(C)cn3)[C@H]2c2ccc(CO)cc2)cc1 | -0.64 |

| SMILES | z-score |
| --- | --- |
| COC(=O)[C@@]1(Cc2ccc(OC)cc2)[C@H]2c3cc(C(=O)N4CCCC4)n(Cc4nc5ccccc5[nH]4)c3C[C@H]2CN1C(=O)c1ccccc1 | -2.01 |
| [N-]=[N+]=NCc1ccccc1[C@@H]1OC(c2ccc(OCCCO)cc2)=N[C@]1(CCS(=O)(=O)c1ccccc1)C(=O)N1CCOCC1 | 0.191 |
| CCOC(=O)C1=CC[C@H]2C(=O)N(c3ccccc3)C(=O)[C@@H]12 | -0.472 |
| COC(=O)[C@@]1(Cc2ccc(F)cc2)[C@H]2c3cc(C(=O)N(C)C)n(Cc4ccc(C)o4)c3C[C@H]2CN1C(=O)c1ccccc1 | -1.58 |
| OCCCC1=CC(C2CC2)N(Cc2cccc(OC(F)(F)F)c2)CC1 (stereo not given) | -0.522 |
| CCOc1cc(C(O)C2C=CC3C(=O)N(c4ccccc4)C(=O)C3N2Nc2ccc(C(C)C)cc2)ccc1O (stereo not given) | -2.67 |
| CO[C@H]1O[C@H](CO)[C@@H](OC(=O)Nc2ccccc2)[C@@H]2OC(=O)[C@@H](Cc3ccc4ccccc4c3)C/C=C/C[C@H](Cc3ccc4ccccc4c3)C(=O)O[C@@H]12 | -0.268 |
| CCOC(=O)C[C@H]1[C@H](OC(=O)c2ccc(C(=O)c3ccccc3)cc2)[C@@H](NC(=O)Cc2ccc(OC)cc2)c2cc(OCCCO)ccc2N1C(=O)c1ccc2ccccc2n1 | -0.854 |
| C=CC[C@]1(C(=O)N2CCOCC2)N=C(c2ccc(OCCCO)cc2)O[C@H]1c1ccccc1N=[N+]=[N-] | -0.094 |
| NC(=O)[C@@H]1[C@H]2C(=O)O[C@H](c3ccccc3)[C@H](c3ccccc3)N2[C@H](c2ccc(O)cc2)[C@@]12C(=O)Nc1ccc(C#CC3=CCCCC3)cc12 | -3.27 |
| COCCCNC(=O)[C@]1(Cc2ccccc2)N=C(c2ccc(OCCCO)cc2)O[C@@H]1c1ccccc1CN=[N+]=[N-] | -0.488 |
| CC(C)(C)OC(=O)CC[C@]1(C(N)=O)N=C(c2ccc(OCCCO)cc2)O[C@H]1c1ccccc1 | -0.415 |
| O=C1C2C=CC(C(O)C=Cc3ccc([N+](=O)[O-])cc3)N(Nc3ccccc3F)C2C(=O)N1c1ccccc1 (stereo not given) | -1.45 |
| C=C(CCCC)/C(=C/C[C@@H](OC(C)=O)c1ccccc1OCCO)c1cc(C(=O)OC)ccc1OC | -2.54 |
| O=C1C2C=CC(C(O)c3ccc(F)cc3)N(Nc3ccc([N+](=O)[O-])cc3)C2C(=O)N1c1ccccc1 (stereo not given) | -0.06 |
| CC(=O)NCCCC[C@@H]1NC(=O)[C@H]2C[C@@H](C(=O)O)[C@@H](c3ccc(O)cc3)N2C1=O | -2.18 |
| COc1ccc([Si](C)(C)[C@H]2[C@H](CCn3cc([C@H](O)c4ccccc4)nn3)O[C@@]3(C(=O)N(C)c4ccccc43)[C@@H]2C)cc1 | -0.615 |
